Counter-ions that a name gives are not always drawn. ± gives the standard error. In all, about 1,300 compounds went through this assay and about 75 (6%) showed an effect of 50% or more. Many of the other results were omitted from the sample, so strong results are more common in it than they were.

The assay concerns Trichoderma virens ATCC 9645. The assay is described as follows: growth yield (OD600) relative to untreated control; higher = less growth inhibition. The following applies: compound concentration: 100 uM. An outline of the steps:
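Growth appears as means of duplicate screens, relative to the control containing neither agent. To obtain it, OD600 was read on a BioTek EL800 at 40 h and 72 h. The cultures were 100 μl aliquots in 96-well plates at 30 °C, holding Trichoderma virens ATCC 9645 spores at 15,000 spores ml^−1 in potato dextrose broth, library compounds at 100 μM final, and, in some wells, a biocide at 200 ng ml^−1.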

As to `CN1[C@@H]2CC[C@H]1C[C@@H](OC(c1ccccc1)c1ccccc1)C2` [Benztropine mesylate], the growth yield by setting is: (40 h) 105 ± 3.6%; (72 h) 102 ± 1.7%.

In turn, `N[C@@H](C(=O)N[C@@H]1C(=O)N2C(C(=O)O)=C(Cl)CS[C@H]12)c1ccccc1` [Cefaclor hydrate] returned a growth yield (40 h) of 96.1 ± 4.6% and a growth yield (72 h) of 96.9 ± 4.2%.

For `COc1ccnc(C[S+]([O-])c2nc3cc(OC(F)F)ccc3[nH]2)c1OC` (configuration not stated) [Pantoprazole sodium], the growth yield (40 h) came to 88.2 ± 6.2% and the growth yield (72 h) turned out to be 94 ± 3.8%.

Consider `OCCN1CCN(CCCN2c3ccccc3Sc3ccc(C(F)(F)F)cc32)CC1` [Fluphenazine dihydrochloride], for which the growth yield runs as follows: (40 h) 44 ± 6.2%; (72 h) 90.3 ± 8.9%.

For the compound `O=C1c2c(O)cccc2Cc2cccc(O)c21` [Anthralin], the growth yield was found to be 96.7 ± 3.6% (40 h) and 89.5 ± 2.8% (72 h).

In turn, `CCOC1O[C@H]([C@@H](COCc2ccccc2)OCc2ccccc2)[C@H](OCc2ccccc2)[C@H]1O` (some centres not stated) [Tribenoside] had a growth yield (40 h) of 90.2 ± 6% and a growth yield (72 h) of 87.2 ± 6.2%.

On to `CN(C)[C@@H]1C(O)=C(C(N)=O)C(=O)[C@@]2(O)C(O)=C3C(=O)c4c(O)ccc(Cl)c4[C@@](C)(O)[C@H]3C[C@@H]12` [Chlortetracycline hydrochloride], for which the growth yield reads like this: (40 h) 90.54 ± 0.32%; (72 h) 90.93 ± 0.32%.

Take `Cc1cc(C)nc(NS(=O)(=O)c2ccc(N)cc2)n1` [Sulfamethazine sodium salt]: the growth yield worked out at 106 ± 4.5% (40 h) and 101 ± 2.2% (72 h).

On to `C[C@]1(Cn2ccnn2)[C@H](C(=O)O)N2C(=O)C[C@H]2S1(=O)=O` [Tazobactam], for which the growth yield runs as follows: (40 h) 98.96 ± 0.79%; (72 h) 96.8 ± 1.4%.

The compound `CCCCOc1cc(C(=O)OCCN(CC)CC)ccc1N` [Benoxinate hydrochloride] had a growth yield (40 h) of 103 ± 3% and a growth yield (72 h) of 103 ± 1.1%.

On to `CCCc1nc(C(C)(C)O)c(C(=O)O)n1Cc1ccc(-c2ccccc2-c2nnn[nH]2)cc1` [Olmesartan], for which the growth yield runs as follows: (40 h) 100 ± 3.2%; (72 h) 99.8 ± 2.9%.

Take `O=c1oc2ccccc2c(O)c1Cc1c(O)c2ccccc2oc1=O` [Dicumarol]: the growth yield runs as follows: (40 h) 94 ± 0.95%; (72 h) 92.4 ± 0.94%.

With `CC(C)CC(=O)N[C@H](C(=O)N[C@H](C(=O)N[C@@H](CC(C)C)[C@@H](O)CC(=O)N[C@@H](C)C(=O)N[C@@H](CC(C)C)[C@@H](O)CC(=O)O)C(C)C)C(C)C` [Pepstatin A], the growth yield is, setting by setting: (40 h) 106 ± 5.4%; (72 h) 102 ± 7.8%.

Regarding `NC(Cc1cc(I)c(Oc2cc(I)c(O)c(I)c2)c(I)c1)C(=O)O` (configuration not stated) [Thyroxine (L)], the growth yield was found to be 98 ± 2.1% (40 h) and 94.5 ± 3.9% (72 h).

For `CN(Cc1cc(Br)cc(Br)c1N)C1CCCCC1` [Bromhexine hydrochloride], the growth yield reads like this: (40 h) 99 ± 1.1%; (72 h) 98.2 ± 1.9%.

For `CCCCC[C@H](O)/C=C/[C@H]1[C@H](O)CC(=O)[C@@H]1CCCCCCC(=O)O` [Alprostadil], the growth yield by setting is: (40 h) 107 ± 8.4%; (72 h) 101 ± 6.2%.

On to `CCCCCCNC(=O)n1cc(F)c(=O)[nH]c1=O` [Carmofur], for which the growth yield is 16.4 ± 0.48% (40 h) and 33.1 ± 5.5% (72 h).

For `Nc1ncnc2c1ncn2C1OC(COP(=O)(O)O)C(O)C1O` (configuration not stated) [Adenosine 5'-monophosphate monohydrate], the growth yield by setting is: (40 h) 106 ± 1.3%; (72 h) 107 ± 3.6%.

Turning to `NC(=O)c1cc[n+](CC2=C(C(=O)[O-])N3C(=O)[C@@H](NC(=O)[C@@H](c4ccccc4)S(=O)(=O)O)[C@H]3SC2)cc1` [Cefsulodin sodium salt], the growth yield (40 h) came to 95 ± 4.8% and the growth yield (72 h) worked out at 99.3 ± 3.2%.

For `C#C[C@]1(O)CC[C@H]2[C@@H]3CCC4=Cc5oncc5C[C@]4(C)[C@H]3CC[C@@]21C` [Danazol], the growth yield is, setting by setting: (40 h) 83.39 ± 0.79%; (72 h) 87.15 ± 0.32%.

Turning to `CC(C)NC[C@@H](O)COc1ccc(CC(N)=O)cc1` [(R)-(+)-Atenolol], the growth yield by setting is: (40 h) 102 ± 4%; (72 h) 97.8 ± 1.8%.

As for `Oc1c(Cl)cc(Cl)c2cccnc12` [Chloroxine], the growth yield reads like this: (40 h) 1.27 ± 0.32%; (72 h) 1.36 ± 0.32%.

As for `N=C(N)NC(=O)Cc1c(Cl)cccc1Cl` [Guanfacine hydrochloride], the growth yield by setting is: (40 h) 97.1 ± 1.4%; (72 h) 101.3 ± 0.63%.

As to `Cc1cccc(N(C)C(=S)Oc2ccc3ccccc3c2)c1` [Tolnaftate], the growth yield reads like this: (40 h) 0%; (72 h) 0%.

As to `Cc1cnc(C(=O)NCCc2ccc(S(=O)(=O)NC(=O)NC3CCCCC3)cc2)cn1` [Glipizide], the growth yield is 103.7 ± 0.48% (40 h) and 104.3 ± 0.52% (72 h).

As to `CC(N/C(=N\C#N)Nc1ccncc1)C(C)(C)C` (configuration not stated) [Pinacidil], the growth yield turned out to be 100 ± 2.2% (40 h) and 103 ± 0.21% (72 h).

On to `CO[C@@]1(NC(=O)Cc2cccs2)C(=O)N2C(C(=O)O)=C(COC(N)=O)CS[C@@H]21` [Cefoxitin sodium salt], for which the growth yield came out at 94.4 ± 3.5% (40 h) and 94.8 ± 1.9% (72 h).

Regarding `CNCC[C@@H](Oc1cccc2ccccc12)c1cccs1` [(R)-Duloxetine hydrochloride], the growth yield was found to be 99.1 ± 2.9% (40 h) and 107 ± 3.1% (72 h).

`CCCCNc1c(C(=O)OCC)c(C)nc2c1cnn2CC` [Tracazolate hydrochloride] gave a growth yield (40 h) of 38.1 ± 16% and a growth yield (72 h) of 60.5 ± 13%.

`CN(C)C(=N)NC(=N)N` [Metformin hydrochloride] had a growth yield (40 h) of 105 ± 7.2% and a growth yield (72 h) of 103 ± 5.3%.

For `CCCSc1ccc2[nH]c(NC(=O)OC)nc2c1` [Albendazole], the growth yield (40 h) turned out to be 73.2 ± 3.6% and the growth yield (72 h) was determined as 84.3 ± 5.5%.

For the compound `CN(CCOc1ccc(NS(C)(=O)=O)cc1)CCc1ccc(NS(C)(=O)=O)cc1` [Dofetilide], the growth yield by setting is: (40 h) 100 ± 5.9%; (72 h) 98.7 ± 4.3%.

In the case of `C=CC[N@@+]12CC[C@@]34c5ccccc5N5/C=C6/[C@H]7C[C@H]8[C@@]9(CC[N@@+]8(CC=C)C/C7=C/CO)c7ccccc7N(/C=C(/[C@@H](C[C@@H]31)/C(=C\CO)C2)[C@H]54)[C@@H]69` [Alcuronium chloride], the growth yield is 66.1 ± 7.6% (40 h) and 65.8 ± 5.3% (72 h).

For the compound `CN1CCC(=C2c3ccccc3Sc3ccccc32)CC1` [Pimethixene maleate], the growth yield is, setting by setting: (40 h) 85.77 ± 0.64%; (72 h) 95.2 ± 1.9%.

On to `CO[C@H]1/C=C/O[C@@]2(C)Oc3c(C)c(O)c4c(O)c(c(/C=N/N5CCN(C6CCCC6)CC5)c(O)c4c3C2=O)NC(=O)/C(C)=C\C=C\[C@H](C)[C@H](O)[C@@H](C)[C@@H](O)[C@@H](C)[C@H](OC(C)=O)[C@@H]1C` [Rifapentine], for which the growth yield came to 84.5% (40 h) and 94% (72 h).

Take `CN1CCN(CCCN2c3ccccc3Sc3ccc(C(F)(F)F)cc32)CC1` [Trifluoperazine dihydrochloride]: the growth yield came out at 20 ± 0.95% (40 h) and 63.35 ± 0.42% (72 h).

Regarding `C[C@@H]1C[C@H]2[C@@H]3C[C@H](F)C4=CC(=O)C=C[C@]4(C)[C@@]3(Cl)[C@@H](O)C[C@]2(C)[C@H]1C(=O)COC(=O)C(C)(C)C` [Clocortolone pivalate], the growth yield amounted to 107 ± 4% (40 h) and 100 ± 5.7% (72 h).

Take `Nc1nc(=O)c2nc(CNc3ccc(C(=O)N[C@@H](CCC(=O)O)C(=O)O)cc3)cnc2[nH]1` [Folic acid]: the growth yield by setting is: (40 h) 102 ± 1.4%; (72 h) 104.7 ± 0.42%.

As for `CCCCc1oc2ccccc2c1C(=O)c1cc(I)c(OCCN(CC)CC)c(I)c1` [Amiodarone hydrochloride], the growth yield reads like this: (40 h) 3.18%; (72 h) 2.94%.

In the case of `COc1cc2nc(N3CCN(C(=O)c4ccco4)CC3)nc(N)c2cc1OC` [Prazosin hydrochloride], the growth yield stood at 105 ± 5.7% (40 h) and 101 ± 1.4% (72 h).

For `C#CCN(C)Cc1ccccc1` [Pargyline hydrochloride], the growth yield was determined as 105 ± 2.1% (40 h) and 107 ± 2.9% (72 h).

Source of the values: the supplement of paper PMC8007513.
